A word on the inhibition: it is the change of the read-out against control, counted positive when it falls.

This passage reports inhibition results from PubChem BioAssay AID652115 (Broad Institute, 2013).

SMILES strings stand for the structures. “And” between values parts separate entries of the source, which are not always exact repeats. Equal entries are not always repeated. Hit rate of the full screen: of about 330,000 compounds, about 3,800 (1.2%) were called active. Only a selection was taken, and actives are over-represented in it overall. A number with no mark means an inactive call. Rule as the data show it: active = inhibition above about 15%; inconclusive = no clear call, values can overlap the other calls; inactive = below that.

In this assay the target is NAD-dependent protein deacylase sirtuin-5, mitochondrial (Homo sapiens) (UniProt Q9NXA8). Put plainly: SIRT5 desuccinylase inhibitors, primary screen, biochemical, fluorescence imaging, single point, set 5 (AID 652115). Conditions: Purified SirT5, succinyl-peptide AMC, trypsin-coupled fluorescence; at 15 µM; active compounds read high.
NAD-dependent protein deacylase sirtuin-5, mitochondrial (Homo sapiens), sequence (Q9NXA8 whole entry, looked up): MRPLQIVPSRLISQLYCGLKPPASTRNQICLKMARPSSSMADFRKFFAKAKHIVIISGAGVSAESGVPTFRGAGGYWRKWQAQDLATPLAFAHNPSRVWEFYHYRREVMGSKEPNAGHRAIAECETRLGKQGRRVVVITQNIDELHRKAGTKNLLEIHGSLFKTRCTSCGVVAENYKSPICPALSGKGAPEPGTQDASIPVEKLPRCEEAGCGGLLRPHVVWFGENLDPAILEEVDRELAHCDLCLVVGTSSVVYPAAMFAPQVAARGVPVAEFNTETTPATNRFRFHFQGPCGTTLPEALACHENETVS
For the molecule `C[C@@H](NC(=O)C[C@H]1C[C@H]2c3cc(NC(=O)Nc4ccccc4F)ccc3O[C@H]2[C@@H](CO)O1)c1ccccc1`, the inhibition was 2.15%.
Under `COc1ccccc1-n1c(SCC(=O)Nc2cccc(C(=O)O)c2)nnc1-c1ccccc1O` stands 3.18%; under `COc1cc(/C=C2/C(=O)NN(c3cccc(Cl)c3)C2=O)cc(Br)c1O`, 9.45%; under `COc1cc(/C=C2\C(=N)N3N=C(CC(=O)N4CCOCC4)SC3=NC2=O)cc(OC)c1OC`, -5.1%.
Under `CCC(=O)N1CC(=O)N2[C@@H](CO)[C@@H](c3ccc(C#CC4CCCC4)cc3)[C@@H]2C1` stands -0.876%; under `CCC(=O)N1[C@@H]2c3ccc(-c4ccc(F)cc4)c(=O)n3C[C@H]1[C@H](CO)[C@H]2C(=O)N(C)C`, -32.2%; under `Cc1c(C(N)=O)sc2ncn(CCOc3ccccc3)c(=O)c12`, 25.5% (active).
For `Cc1ccccc1-c1ccc(C2[C@@H]3CN(C(=O)C4CCCCC4)C[C@H]2N3)cc1` (some centres undefined), the inhibition was -6.18% and -1.65%.
Under `C/C=C/c1ccc(C2[C@H]3CNC[C@@H]2N3Cc2cccc(OC)c2)cc1` (some centres undefined) stands -2.37% and 0.748%.
For `C[C@H]1CN([C@@H](C)CO)C(=O)c2cc(C#CC3CCCC3)cnc2O[C@H]1CN(C)C(=O)c1ccncc1`, the inhibition is 5.96%.
With `C[C@@H]1CN([C@@H](C)CO)S(=O)(=O)c2ccc(C3=CCCC3)cc2O[C@@H]1CN(C)Cc1ccncc1`, the inhibition was 0.906%.
As for `Oc1c(Cl)cc(Cl)c(Cl)c1Cc1c(O)c(Cl)cc(Cl)c1Cl`, the inhibition is 16% (active).
Under `CCCN(C)C[C@H]1Oc2ncc(C#CCOC)cc2C(=O)N([C@@H](C)CO)C[C@H]1C` stands 0.664%; under `O=C(Cn1ncc2c3ccccc3n(Cc3ccccc3)c2c1=O)NCCCN1CCOCC1`, 0.065%.
As to `O=C(C1CCCCC1)N1CC2(C1)[C@H](c1ccccc1)[C@H](CO)N2CC1CCCC1`, the inhibition was 5.17%.
As for `Cc1ccc(S(=O)(=O)N(Cc2cc3ccccc3[nH]c2=O)CC2CCCO2)cc1` (centres undefined), the figure is 23.6% (active); as for `O=C(Nc1cc(F)ccc1F)N[C@H]1CC[C@@H](CCn2cc(C3CCCC3)nn2)O[C@@H]1CO`, -0.428%.
In the case of `C[C@H]1CCCCO[C@@H](CN(C)C(=O)C2CCCCC2)[C@@H](C)CN([C@@H](C)CO)C(=O)c2cc(NS(=O)(=O)c3cccs3)ccc2O1`, the inhibition is 8.81%.
Under `Cc1ccccc1C(=O)OC1OC(=O)C(Cl)=C1Nc1ccccc1` (centres undefined) stands -2.37%; under `CO[C@@H]1CN(C)C(=O)c2ccc(NC(=O)C3CCCCC3)cc2OC[C@@H](C)N(Cc2nccs2)C[C@@H]1C`, 3.01%.
Under `COc1cccc(-c2ccc3n(c2=O)C[C@@H]2[C@@H](CO)[C@H](C(=O)N4CCCCC4)N[C@H]32)c1` stands -26.1%; under `C[C@H]1CN([C@@H](C)CO)S(=O)(=O)c2ccc(C3=CCCC3)cc2O[C@H]1CN(C)C(=O)Nc1ccc2c(c1)OCO2`, 16.2% (active).
Under `O=C(C1CC1)N1CC(=O)N2[C@H](CO)[C@@H](c3ccc(-c4ccccc4F)cc3)[C@@H]2C1` stands -3.61%; under `CN1c2ccc(-c3ccccc3)cc2[C@@H]2[C@@H](CCN2C(=O)c2ccccc2)[C@H]1CO`, 6.95%; under `Cn1c(CC(=O)Nc2ccc(F)cc2)nnc1SCC(=O)NC1CCCCC1`, 0.115%.
Regarding `COc1cccc(S(=O)(=O)N[C@@H]2C=C[C@H](CC(=O)NC3CCC3)O[C@@H]2CO)c1`, the inhibition was -3.76%.
As for `COc1cccc(/C=N/Nc2ccc(S(=O)(=O)Nc3ccccc3C(=O)O)cc2[N+](=O)[O-])c1O`, the figure is 19% (active).
Under `Cc1ccc(NC(=O)Cc2nnc(SCC(=O)Nc3nncs3)n2C)cc1` stands 17.8% (active).
Consider `CNC(=O)C[C@@H]1CC[C@@H]2[C@H](COc3ccc(NC(=O)Nc4ccccc4)cc3C(=O)N2C)O1`, for which the inhibition is 5.7%.
Under `CO[C@H]1CN(C)C(=O)c2ccc(NC(=O)CC(F)(F)F)cc2OC[C@@H](C)N(C(=O)c2ccccc2F)C[C@@H]1C` stands 4.25%.
As for `CN(C)CC(=O)N1[C@@H](C#N)[C@@H](c2ccccc2-c2ccccc2F)[C@@H]1CO`, the figure is -0.215%.
Under `Cc1cccc(-n2c(C)cc(/C=N\NC(=O)c3cccs3)c2C)c1` stands -1.07%; under `CN1c2ccc(C3=CCCCC3)cc2[C@@H]2[C@@H](CCN2S(=O)(=O)c2ccccc2F)[C@H]1CO`, 3.11%.
On to `Cc1c(C(=O)NCC2CCCO2)sc2nc(-c3ccccc3)cn12` (centres undefined), for which the inhibition is -9.93%.
As for `C[C@H]1CN([C@@H](C)CO)C(=O)c2cc(-c3cccc(F)c3)cnc2O[C@@H]1CN(C)S(C)(=O)=O`, the figure is 0.285% and -8.78%; as for `COc1ccc2c3c(n(C)c2c1)[C@@H](CO)N(CC1CC1)CC31CN(C(=O)c2cccc(F)c2)C1`, 1.38%; as for `C[C@H]1CN([C@@H](C)CO)C(=O)c2ccccc2-c2ccccc2CO[C@H]1CN(C)C(=O)Nc1ccc(-c2ccccc2)cc1`, 16.8% (active).
Under `O=C(C[C@@H]1CC[C@H]2[C@@H](COC[C@@H](O)CN2C(=O)Nc2ccc(F)cc2)O1)NCC1CC1` stands 2.85%.
Under `CN(C)S(=O)(=O)N1CCN(c2ccc([N+](=O)[O-])cc2)CC1` stands 17.4% (active); under `O=C(C[C@@H]1C[C@H]2c3cc(NS(=O)(=O)c4ccc(F)cc4)ccc3O[C@H]2[C@H](CO)O1)NCCc1ccccc1`, 1.01%; under `COc1ccccc1-c1cnc2c(c1)C(=O)N([C@@H](C)CO)C[C@@H](C)[C@H](CN(C)Cc1cccnc1)O2`, 0.854%.
For the molecule `CO[C@H]1CC[C@H]2CCOc3c(C#N)cccc3C(=O)N(C)CC3(CCCCC3)CC(=O)N(C)C[C@@H]1O2`, the inhibition is -0.489%.
Under `CCCNC(=O)C[C@H]1CC[C@H]2[C@@H](COC[C@@H](O)CN2C(=O)Nc2ccc(Cl)c(Cl)c2)O1` stands 3.46%; under `C/C=C/c1ccc2c(c1)O[C@H](CN(C)Cc1ccccc1)[C@H](C)CN([C@@H](C)CO)S2(=O)=O`, 3.6%; under `COc1ccc(CN(C)C[C@H]2Oc3ccc(NC(=O)Cc4ccccc4)cc3CC(=O)N([C@@H](C)CO)C[C@@H]2C)cc1`, 3.47%.
As for `O=C(C[C@H]1C[C@H]2c3cc(NC(=O)C4CCC4)ccc3O[C@H]2[C@@H](CO)O1)NCc1ccc(Cl)cc1`, the figure is 0.855% (active); as for `Cc1noc(C)c1S(=O)(=O)N(C)C[C@@H]1OCCCC[C@@H](C)Oc2ccc(NC(=O)c3ccccc3)cc2C(=O)N([C@H](C)CO)C[C@H]1C`, 0.24%.
As for `COc1ccccc1OCc1nnc(SCC(N)=O)n1-c1ccccc1`, the figure is -0.045%.
As to `Cc1noc(C)c1NC(=O)N[C@@H]1CC[C@H](CC(=O)Nc2ccccc2)O[C@H]1CO`, the inhibition is 5.15%.
Under `C[C@@H]1CN([C@H](C)CO)S(=O)(=O)c2ccc(C#CCC3CCCC3)cc2O[C@H]1CN(C)Cc1ccc(C(=O)O)cc1` stands 15.8% (active); under `COc1cc(C2C(C(=O)c3ccco3)=C(O)C(=O)N2c2cc(C)on2)ccc1OCc1ccccc1` (centres undefined), -4.04%; under `CO[C@@H]1CC[C@@H]2CCOc3c(C#N)cccc3C(=O)N(C)C[C@@H](C)C(=O)N(C)C[C@@H]1O2`, 0.964%.
As to `O=C(C[C@H]1C[C@@H]2c3cc(NC(=O)CC4CC4)ccc3O[C@@H]2[C@H](CO)O1)NCc1ccccn1`, the inhibition was -3.34%.
As for `COc1cccc(NC(=O)CN(C)CC(=O)Nc2ccc3c(c2)CCC3)c1`, the figure is 2.3%; as for `O=C(c1cccnc1)N1CC2(C1)[C@@H](c1ccccc1)[C@H](CO)N2C(=O)C1CCC1`, -1.71%.
Under `CCCNC(=O)C[C@H]1CC[C@@H]2[C@H](COC[C@H](O)CN2CC2CCCCC2)O1` stands -1.9%; under `CCCNC(=O)C[C@@H]1CC[C@H]2[C@H](COc3ccc(NC(=O)CCC)cc3C(=O)N2C)O1`, -0.672%; under `Cc1ccc(S(=O)(=O)N(C)C[C@H]2Oc3ccc(NC(=O)Cc4cn(C)c5ccccc45)cc3CC(=O)N([C@@H](C)CO)C[C@H]2C)cc1`, 16.9% (active).
Take `CO[C@@H]1CN(C)C(=O)c2ccc(NS(=O)(=O)c3ccc(Cl)cc3)cc2OC[C@@H](C)N(C)C[C@H]1C`: the inhibition is -8.92%.
As for `O=C(N/N=C/c1ccco1)c1csc2c1CCCC2`, the figure is 15.8% (active); as for `CCOC(=O)[C@]12CCCC=C1N(CCC1=CCCCC1)C(=O)[C@H](CC(=O)N1CCCCC1)C2`, -0.497%.
Consider `COc1cccc(C(=O)Nc2nc3ccc(S(C)(=O)=O)cc3s2)c1`, for which the inhibition was -3%.
For the molecule `O=C(C[C@@H]1CC[C@@H]2[C@H](COC[C@@H](O)CN2Cc2ccc(F)cc2)O1)NCc1ccncn1`, the inhibition was 2.45%.
As for `C[C@@H]1CN([C@@H](C)CO)C(=O)c2ccccc2-c2ccccc2CO[C@H]1CN(C)C(=O)Nc1ccccc1`, the inhibition is -1.46%.
